Inconclusive results are not listed. A call without a number means that no potency is given here. Activity calls are given as the source filed them. Calls follow the shape of the dose curve; as a rule, active = well fitted inhibition curve with a large enough effect; inconclusive = small, poorly fitted or top-dose-only effect; inactive = no such curve, though single readings can be large or run the other way.
Molecular target: N-terminal Xaa-Pro-Lys N-methyltransferase 1 (Homo sapiens) (UniProt Q9BV86)
Assay: qHTS Assay for Inhibitors of N-terminal methyltransferase 1 (NTMT1): LOPAC validation of the NTMT1 SAHH-coupled ThioGlo3 Assay (AID 1347143);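 also: SAH from peptide methylation measured as thiol fluorescence via SAHH coupling and ThioGlo3; nearly all actives have a fitted effect of over 70% in size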
Conditions: recombinant NTMT1, SAHH-coupled ThioGlo3 fluorescence; series mostly up to 114 µM
Procedure, shortened: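 Recombinant human NTMT1 (125nM) was pre-incubated 1 min at room temperature with compounds over a concentration range, then a mix of 100uM SAM, 10uM SAHH and 15uM ThioGlo3 (concentrations in added reagent) was added. ThioGlo3 fluorescence (ex 340/em 450nm) after 30 min was normalized to the initial reading.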
Potency is read from the fitted curve at half-maximal effect.

Chain of N-terminal Xaa-Pro-Lys N-methyltransferase 1 (Homo sapiens) (Q9BV86 whole entry, looked up): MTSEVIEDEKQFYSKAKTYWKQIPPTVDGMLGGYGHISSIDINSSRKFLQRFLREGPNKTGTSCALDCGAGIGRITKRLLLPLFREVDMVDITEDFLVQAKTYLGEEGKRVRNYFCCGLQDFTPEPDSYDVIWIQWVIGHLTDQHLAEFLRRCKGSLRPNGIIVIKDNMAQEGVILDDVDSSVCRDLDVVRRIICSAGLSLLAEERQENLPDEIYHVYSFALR

OC[C@H]1O[C@H](n2cnc3c(N[C@H]4CCC[C@@H]4O)ncnc32)[C@H](O)[C@@H]1O was tested. Which Potency did it give?
Its Potency is “inactive”.

How did the Potency turn out when COc1ccc2c(c1)c(CC(=O)O)c(C)n2C(=O)c1ccccc1 was run?
The Potency was “inactive”.

For c1ccc(C2CN3CCSC3=N2)cc1 (stereo not drawn), which Potency is on record?
The Potency was “inactive”.

Cn1c(=O)[nH]c2ncn(C)c2c1=O was tested. Which Potency did it give?
The Potency was “inactive”.

How did the Potency turn out when C=C1C(=O)O[C@@H]2[C@H]3O[C@]3(C)CCC=C(C)CC[C@@H]12 was run?
Its Potency is “inactive”.

With CC[n+]1c(/C=C/C=C2/N(C)c3ccccc3C2(C)C)sc2ccccc21 as the molecule, how does the Potency read?
Its Potency is 35.5 µM (active).

With Nc1ccc(-c2ccc3ccccc3n2)cc1 as the molecule, how does the Potency read?
Its Potency is 39.8 µM (active).

With Cc1cccc(C)c1OCC(N)C(C)C (stereo not drawn) as the molecule, how does the Potency read?
The Potency was 50.1 µM (active).

For CCCCCCCCCCCCCCSCC(=O)O, which Potency is on record?
Its Potency is “inactive”.

With C[C@@H](NCCc1ccc(O)cc1)[C@@H](O)c1ccc(O)cc1 as the molecule, how does the Potency read?
The Potency was “inactive”.

Cn1c(=O)c2[nH]c(C3CCCC3)nc2n(C)c1=O was tested. Which Potency did it give?
Its Potency is “inactive”.

For COC(=O)C(C)(N)Cc1ccc(O)cc1 (stereo not drawn), which Potency is on record?
Its Potency is “inactive”.

For Fc1ccc(CN(C2=NCCN2)c2c(Cl)cccc2Cl)cc1, which Potency is on record?
Its Potency is “inactive”.

With COc1ccc(NC(=O)c2ccc(-c3ccc(-c4noc(C)n4)cc3C)cc2)cc1N1CCN(C)CC1 as the molecule, how does the Potency read?
Its Potency is “inactive”.

With NC1CONC1=O (stereo not drawn) as the molecule, how does the Potency read?
Its Potency is “inactive”.

How did the Potency turn out when CC(=O)O[C@H]1CC2(C)[C@@H](C[C@@H](O)[C@H]3[C@@]4(C)CC[C@@H](O)[C@@H](C)[C@@H]4CC[C@@]32C)C1=C(CCC=C(C)C)C(=O)O (stereo partly drawn) was run?
Its Potency is “inactive”.

Which Potency does the source give for N=C(N)SCCN here?
The Potency was “inactive”.

With NCCCCN=C(N)N as the molecule, how does the Potency read?
The Potency was “inactive”.

How did the Potency turn out when C=CCN1CCc2c(cc(O)c(O)c2Cl)C(c2ccccc2)C1 (stereo not drawn) was run?
The Potency was 20 µM (active).

For O=C(O)C1CCCNC1 (stereo not drawn), which Potency is on record?
The Potency was “inactive”.

For c1ccc(C(NCc2cccnc2)(c2ccccc2)c2ccccc2)cc1, which Potency is on record?
Its Potency is “inactive”.

C#CCn1c(=O)c2c(ncn2C)n(C)c1=O was tested. Which Potency did it give?
The Potency was “inactive”.

With CC(C)(CO)Cc1cc(C(C)(C)C)c(O)c(C(C)(C)C)c1 as the molecule, how does the Potency read?
Its Potency is “inactive”.

COc1cc(/C=C(\C#N)C(=O)c2ccc(O)c(O)c2)cc(I)c1O was tested. Which Potency did it give?
Its Potency is 50.1 µM (active).

How did the Potency turn out when CCCCCCCCCCCCCCCCCCOC[C@H](COP(=O)([O-])OCC[N+](C)(C)C)OC was run?
The Potency was “inactive”.

Which Potency does the source give for COc1cc(CC(=O)O)ccc1O here?
Its Potency is “inactive”.

Oc1ccc(/C=C/c2ccc(/C=C/c3ccc(O)cc3)c(Br)c2)cc1 was tested. Which Potency did it give?
Its Potency is “inactive”.

For N[C@@H](CCC(=O)N[C@H](CSN=O)C(=O)NCC(=O)O)C(=O)O, which Potency is on record?
Its Potency is “inactive”.

Tested on: Zika virus NS2B-NS3 protease (unlinked)
Assay: Optimization of GU AMC qHTS for Zika virus inhibitors: Unlinked NS2B-NS3 protease assay (AID 1347151); also: nearly all actives have a fitted effect of over 80% in size
Conditions: recombinant ZIKV NS2B-NS3 protease, fluorogenic AMC substrate; series mostly up to 52.5 µM
Procedure, shortened: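 In this qHTS, compounds acted on 25 nM unlinked Zika NS2B–NS3 in pH 8.0 Tris/Tween buffer. Cleavage of an AMC peptide ran 15 min at room temperature, to about 20% conversion.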

CSc1nc(N)c2ncn([C@@H]3O[C@H](COP(=O)(O)OP(=O)(O)O)C(O)[C@H]3O)c2n1 (stereo partly drawn) was tested. Which Potency did it give?
Its Potency is “inactive”.

NCCS(=O)O was tested. Which Potency did it give?
Its Potency is “inactive”.

For OC[C@H]1O[C@H](n2cnc3c(N[C@H]4CCC[C@@H]4O)ncnc32)[C@H](O)[C@@H]1O, which Potency is on record?
Its Potency is “inactive”.

How did the Potency turn out when CCN1C(=O)C=CC1=O was run?
Its Potency is “inactive”.

With COc1ccc2c(c1)c(CC(=O)O)c(C)n2C(=O)c1ccccc1 as the molecule, how does the Potency read?
The Potency was “inactive”.

Which Potency does the source give for c1ccc(C2CN3CCSC3=N2)cc1 (stereo not drawn) here?
Its Potency is “inactive”.

With Cn1c(=O)[nH]c2ncn(C)c2c1=O as the molecule, how does the Potency read?
The Potency was “inactive”.

Which Potency does the source give for O=S(=O)(c1cccc2c(Cl)cccc12)N1CCCNCC1 here?
The Potency was “inactive”.

For C=C1C(=O)O[C@@H]2[C@H]3O[C@]3(C)CCC=C(C)CC[C@@H]12, which Potency is on record?
The Potency was “inactive”.

Which Potency does the source give for Nc1ccc(-c2ccc3ccccc3n2)cc1 here?
The Potency was 23.8 µM (active).

For Cc1cccc(C)c1OCC(N)C(C)C (stereo not drawn), which Potency is on record?
The Potency was “inactive”.

For CCCCCCCCCCCCCCSCC(=O)O, which Potency is on record?
The Potency was 11.9 µM (active).

With Cn1c(=O)c2[nH]c(C3CCCC3)nc2n(C)c1=O as the molecule, how does the Potency read?
Its Potency is “inactive”.

Which Potency does the source give for COC(=O)C(C)(N)Cc1ccc(O)cc1 (stereo not drawn) here?
Its Potency is “inactive”.

Which Potency does the source give for O=c1ccc2c(OCCCCc3ccccc3)c3ccoc3cc2o1 here?
Its Potency is 26.7 µM (active).

How did the Potency turn out when CCCCOC(=O)NS(=O)(=O)c1sc(CC(C)C)cc1-c1ccc(Cn2c(CC)nc3c(C)cc(C)nc32)cc1 was run?
Its Potency is “inactive”.

Which Potency does the source give for Fc1ccc(CN(C2=NCCN2)c2c(Cl)cccc2Cl)cc1 here?
Its Potency is “inactive”.

How did the Potency turn out when CC(=O)NCCc1c[nH]c2ccc(O)cc12 was run?
Its Potency is “inactive”.

Which Potency does the source give for COc1ccc(NC(=O)c2ccc(-c3ccc(-c4noc(C)n4)cc3C)cc2)cc1N1CCN(C)CC1 here?
The Potency was “inactive”.

How did the Potency turn out when NC1CONC1=O (stereo not drawn) was run?
The Potency was “inactive”.

For CC(=O)O[C@H]1CC2(C)[C@@H](C[C@@H](O)[C@H]3[C@@]4(C)CC[C@@H](O)[C@@H](C)[C@@H]4CC[C@@]32C)C1=C(CCC=C(C)C)C(=O)O (stereo partly drawn), which Potency is on record?
Its Potency is “inactive”.

How did the Potency turn out when N=C(N)SCCN was run?
Its Potency is “inactive”.

With NCCCCN=C(N)N as the molecule, how does the Potency read?
The Potency was “inactive”.

C=CCN1CCc2c(cc(O)c(O)c2Cl)C(c2ccccc2)C1 (stereo not drawn) was tested. Which Potency did it give?
The Potency was 18.9 µM (active).

With C#CCn1c(=O)c2c(ncn2C)n(C)c1=O as the molecule, how does the Potency read?
Its Potency is “inactive”.

For COc1ccc(C(=O)NCc2cccnc2)cc1C(=O)NCc1cccnc1, which Potency is on record?
Its Potency is “inactive”.

With CCCCCCCCCCCCCCCCCCOC[C@H](COP(=O)([O-])OCC[N+](C)(C)C)OC as the molecule, how does the Potency read?
The Potency was “inactive”.

With COc1cc(CC(=O)O)ccc1O as the molecule, how does the Potency read?
Its Potency is “inactive”.

How did the Potency turn out when Oc1ccc(/C=C/c2ccc(/C=C/c3ccc(O)cc3)c(Br)c2)cc1 was run?
The Potency was “inactive”.

N[C@@H](CCC(=O)N[C@H](CSN=O)C(=O)NCC(=O)O)C(=O)O was tested. Which Potency did it give?
The Potency was “inactive”.
